In the library only some 14% were active in any assay of this set; here they are far more common.
Marburg entry inh: Marburg virus entry inhibition; Marburg virus pseudotyped entry inhibition, cell reporter; Potency, µM (series often up to 37.8 µM), actives largely listed as inhibitors; 300,000 compounds, 1.8% hits; AID 540276; calls by dose curve; tested in HEK293 cells
HCMV antiviral: human cytomegalovirus inhibition; HFF cells, HCMV-luciferase reporter, 72 h; hits give low values; activity change, negative = inhibition, % at 57.5 µM; 410,000 compounds, 4.5% hits; AID 1259415; in the data active = activity change below about -60%; inconclusive = no clear call, values can overlap the other calls; inactive = above about -39%
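Human foreskin fibroblasts infected with luciferase-reporter HCMV at MOI 1 PFU/cell, compounds at two doses. Luciferase measured 72 h post infection; normalized to buffer-only basal and Salinomycin (10uM) controls.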
Lassa entry inh: inhibitors of Lassa virus binding or cell entry; Lassa virus pseudotype entry inhibition, cell reporter; Potency, µM (highest dose often 37.9 µM), usual class: inhibitors; 300,000 compounds, 1.2% hits; AID 540256; calls by dose curve; tested in HEK293 cells; note: nearly all actives have a fitted effect of over 50% in size
Pf growth 96h: inhibits malaria parasite growth, 96 h. P. falciparum luciferase reporter growth, 96 h. Potency, µM (series often up to 28.7 µM), actives largely listed as inhibitors. AID 504834. 320,000 compounds, 6.9% hits
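Compounds incubated with erythrocytes infected by luciferase-expressing P. falciparum (2% hematocrit, 0.05% parasitemia final) for 96 hours, 37 C in 5% CO2. Growth inhibition scored as decreased luciferase luminescence.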
HCV inh: HCV inhibition; Huh7.5.1 HCVcc-Cre infection, luciferase reporter, 44 h; Potency, µM (highest dose often 41.8 µM), usual class: inhibitors; 340,000 compounds, 3.4% hits; AID 651820
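A cell-based infection assay in which seeded cells (1,000 per well) receive test compound after 4 h, are inoculated with HCVcc-Cre at approximately 0.5 moi, and are incubated 44 h before luminescence detection.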
Pf growth 48h: P. falciparum growth inhibition at 48 hours (one generation); P. falciparum luciferase growth in erythrocytes, 48 h; Potency, µM (top dose mostly 28.7 µM), actives largely listed as inhibitors; 310,000 compounds, 5.9% hits
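Luciferase-expressing P. falciparum in infected erythrocytes (2% hematocrit, 0.1% parasitemia final) in RPMI 1640/0.5% Albumax were exposed to compound for 48 hours at 37 C, 5% CO2; growth read as luminescence.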
Numbers stand for hits. Unless noted, calls come from the whole dose curve; as a rule, active = well fitted inhibition curve with a large enough effect; inconclusive = small, poorly fitted or top-dose-only effect, or another doubt; inactive = no such curve, though single readings can be large or run the other way.

`CCCC(CCC)C(=O)Nc1cccc(-c2nc3cccnc3s2)c1` gave Marburg entry inh inactive, HCMV antiviral inconclusive and Lassa entry inh inactive.
`COc1cc(NC(=O)CN2C(=O)COc3ccc(S(=O)(=O)N4CCCC4)cc32)cc(OC)c1` gave Marburg entry inh inactive, HCMV antiviral inactive, Lassa entry inh inactive, Pf growth 96h 0.415µM, HCV inh inactive and Pf growth 48h inconclusive.
`C=C(C)CCC(C)N1CCC(n2nccc2NC(=O)CCOc2ccccc2)CC1` (centres undefined) gave Marburg entry inh inactive, HCMV antiviral -89, Lassa entry inh inconclusive, Pf growth 96h inconclusive, HCV inh inactive and Pf growth 48h inactive.
Screening CCC(=O)N1CCc2cc(Br)cc(S(=O)(=O)CCC(=O)NCC3CCCO3)c21 (centres undefined) returned Marburg entry inh inconclusive, HCMV antiviral -109.4, Lassa entry inh inactive, Pf growth 96h inconclusive, HCV inh inactive and Pf growth 48h inconclusive.
`O=C1c2ccccc2-c2onc3ccc(Oc4ccccc4)c1c23` gave Marburg entry inh inconclusive, HCMV antiviral inactive, Lassa entry inh 10µM, Pf growth 96h inactive, HCV inh inconclusive and Pf growth 48h inactive.
For Cc1cc(C)n2nc(SCC(=O)c3c(N)n(CC(C)C)c(=O)n(C)c3=O)nc2n1 the results were Marburg entry inh inconclusive, HCMV antiviral inactive, Lassa entry inh inactive, Pf growth 96h inconclusive, HCV inh inactive and Pf growth 48h 4.7µM.
`Cc1ccc(NC(=O)Cn2c(=O)n(-c3ccc(CC(=O)NCC4CCCO4)cc3)c(=O)c3ccccc32)cc1` (centres undefined) gave Marburg entry inh inactive, HCMV antiviral inactive and Lassa entry inh inactive.
Screening CC(C)CON=C1C[C@@H](O)[C@@H](O)[C@@H]2[C@H]3C(=O)N(C4CCCCC4)C(=O)[C@@H]3CC[C@H]12 returned Marburg entry inh inactive and Lassa entry inh inconclusive.
Cc1ccc(OCCCNC2CCCC2)cc1 was read as Marburg entry inh inactive, HCMV antiviral inactive, Lassa entry inh inactive, Pf growth 96h inactive, HCV inh inactive and Pf growth 48h inactive.
`Cc1ccc(CN2CCCn3nc(C(=O)NCc4ccc(N(C)C)cc4)cc3C2=O)cc1` gave HCMV antiviral inactive and Lassa entry inh inactive.
`O=C(NCCc1ccc(Cl)cc1)C1CCC(CNc2nc(=S)[nH]c3ccccc23)CC1` (centres undefined) gave Marburg entry inh inconclusive, HCMV antiviral -81.8, Lassa entry inh inactive, Pf growth 96h inactive, HCV inh 11.2µM and Pf growth 48h inconclusive.
For Cc1ccc(NS(=O)(=O)N2CCOCC2)cc1 the results were Marburg entry inh inconclusive, HCMV antiviral inactive, Lassa entry inh inactive, Pf growth 96h inconclusive, HCV inh inactive and Pf growth 48h inactive.
`CC(C)N=C(N)/N=C(\N)Nc1ccc(Cl)cc1` gave Pf growth 96h 0.361µM and Pf growth 48h 2.87µM.
COc1ccc(NC(=O)CSc2oc(-c3cccs3)nc2S(=O)(=O)c2ccc(Br)cc2)c(OC)c1 was read as Marburg entry inh inconclusive, HCMV antiviral inactive and Lassa entry inh inactive.
Cc1ccc(-n2c(C)cc(C(=O)CSc3n[nH]c(N)n3)c2C)cc1 was read as Marburg entry inh inactive, HCMV antiviral -70, Lassa entry inh inconclusive, Pf growth 96h 3.3µM, HCV inh inconclusive and Pf growth 48h inconclusive.
CCC(C)n1ncn(-c2ccc(N3CCN(c4ccc(OCC5COC(Cn6cncn6)(c6ccc(Cl)cc6Cl)O5)cc4)CC3)cc2)c1=O (centres undefined) was read as HCMV antiviral -65.6, Pf growth 96h inactive, HCV inh inconclusive and Pf growth 48h 3.38µM.
For Cc1ccc(CN2CCN(Cc3cccn3-c3ccc(Cl)cn3)CC2CCO)o1 (centres undefined) the results were Marburg entry inh inactive, HCMV antiviral inactive, Lassa entry inh inactive, Pf growth 96h 12µM, HCV inh inactive and Pf growth 48h inconclusive.
`COc1ccc(/C(C#N)=C/c2c(-c3ccc(Cl)cc3)nc3c(C)cccn23)cc1` gave Marburg entry inh inactive, HCMV antiviral inactive, Lassa entry inh inactive, Pf growth 96h inconclusive, HCV inh inactive and Pf growth 48h inconclusive.
For COc1ccccc1NC(=O)C1=C(C)Nc2nc(SCc3ccccc3)nn2C1c1ccccn1 (centres undefined) the results were Marburg entry inh inconclusive, HCMV antiviral inactive and Lassa entry inh inactive.
Screening COc1cccc(C(=O)Nc2cc(NC(=O)c3cccs3)ccc2C)c1OC returned HCMV antiviral inactive, Pf growth 96h inactive, HCV inh 10µM and Pf growth 48h inactive.
Screening CCCc1cc(NCCCCO)n2c(nc3ccccc32)c1C#N returned Marburg entry inh inactive, HCMV antiviral inactive, Lassa entry inh inactive, Pf growth 96h 3.3µM, HCV inh inconclusive and Pf growth 48h 9.3µM.
Screening COc1cccc(/C=N/NC(=O)c2[nH]c(C)c(C(=O)N/N=C/c3cccc(OC)c3)c2C)c1 returned Marburg entry inh inconclusive, HCMV antiviral inactive, Lassa entry inh inactive, Pf growth 96h inconclusive, HCV inh 10µM and Pf growth 48h inactive.
`C[C@H]1[C@@H](NC(=O)NCCCc2ccccc2)CC[C@@]23CCCN2C(=O)CCC[C@@H]13` gave HCMV antiviral inactive.
Screening O=C(NNc1ccc([N+](=O)[O-])cc1)c1ccccc1F returned Marburg entry inh inactive, HCMV antiviral inactive, Lassa entry inh inactive, Pf growth 96h inactive, HCV inh inactive and Pf growth 48h inactive.
Cc1ccccc1CCNC(=O)Cn1nc(C)c2c(C)n(-c3ccccc3)nc2c1=O was read as HCMV antiviral inactive, Pf growth 96h inactive, HCV inh inconclusive and Pf growth 48h inactive.
CC(=O)Nc1cccc(C(=O)N(Cc2ccccc2)Cc2ccccc2)c1 was read as HCMV antiviral inactive, Pf growth 96h inactive, HCV inh inactive and Pf growth 48h inactive.
For CCN(CC)CCCNc1nc(N)c([N+](=O)[O-])c(N2CCCCCC2)n1 the results were Marburg entry inh inconclusive, HCMV antiviral inactive, Lassa entry inh inactive, Pf growth 96h 2.94µM, HCV inh inactive and Pf growth 48h inactive.
For O=C(c1ccc(Cl)cc1)c1cn(Cc2ccccc2)c2cc3c(cc2c1=O)OCCO3 the results were Marburg entry inh inconclusive, HCMV antiviral -63 and Lassa entry inh inconclusive.
`CCOC(=O)C1CCCN(c2nc3c(S(=O)(=O)c4ccc(CC)cc4)nnn3c3ccsc23)C1` (centres undefined) gave HCMV antiviral inactive and Lassa entry inh inactive.
CC[n+]1c(C)sc2c3ccsc3ccc21 was read as Marburg entry inh inactive, HCMV antiviral inactive, Lassa entry inh inconclusive, Pf growth 96h inactive, HCV inh inactive and Pf growth 48h 15µM.
COc1ccc(OC)c(S(=O)(=O)n2nnc3cc(Cl)ccc32)c1 was read as Marburg entry inh inactive, HCMV antiviral inactive, Lassa entry inh inactive, Pf growth 96h inactive, HCV inh inactive and Pf growth 48h inactive.
CCOC(=O)C(=Cc1cc(=O)c(OC)co1)C(=O)OCC was read as Marburg entry inh inconclusive, HCMV antiviral -84.3, Lassa entry inh inconclusive, Pf growth 96h inconclusive, HCV inh 10µM and Pf growth 48h inconclusive.
`COc1ccc(-n2nc(C(=O)NCC(=O)Nc3cccc(Cl)c3)c3ccccc3c2=O)cc1` gave Marburg entry inh inconclusive, HCMV antiviral inactive, Lassa entry inh inactive, Pf growth 96h 11.7µM, HCV inh inactive and Pf growth 48h 9.28µM.
Screening CC(=O)O[C@]1(C(C)=O)CCC2C3CCC4=CC(=O)CCC4(C)C3(F)C(O)CC21C (some centres undefined) returned Pf growth 96h inconclusive and Pf growth 48h inactive.

Screening results from PubChem.
